According to PubChem BioAssay:
Unmarked numbers belong to inactive results. Calls of active or inactive are those of the source.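 Rule for the calls: active = mean inhibition over 43.08%, the solvent-only control mean plus 3 SD; inactive = the rest.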

Biological target: Nuclear receptor coactivator 3 (Homo sapiens) (UniProt Q9Y6Q9)
Experiment: NCOA3 GAL4-fusion reporter inhibition – cell-based, luminescence, quadruplicate, confirmation (AID 588792);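 note: 0% = DMSO treated cells and 100% = gossypol at 36 µM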
Conditions: HEK293 GAL4-SRC3 luciferase reporter, at 3.6 µM, active compounds read high

Nuclear receptor coactivator 3 (Homo sapiens), sequence (Q9Y6Q9 whole entry, looked up, the tested form may be a part): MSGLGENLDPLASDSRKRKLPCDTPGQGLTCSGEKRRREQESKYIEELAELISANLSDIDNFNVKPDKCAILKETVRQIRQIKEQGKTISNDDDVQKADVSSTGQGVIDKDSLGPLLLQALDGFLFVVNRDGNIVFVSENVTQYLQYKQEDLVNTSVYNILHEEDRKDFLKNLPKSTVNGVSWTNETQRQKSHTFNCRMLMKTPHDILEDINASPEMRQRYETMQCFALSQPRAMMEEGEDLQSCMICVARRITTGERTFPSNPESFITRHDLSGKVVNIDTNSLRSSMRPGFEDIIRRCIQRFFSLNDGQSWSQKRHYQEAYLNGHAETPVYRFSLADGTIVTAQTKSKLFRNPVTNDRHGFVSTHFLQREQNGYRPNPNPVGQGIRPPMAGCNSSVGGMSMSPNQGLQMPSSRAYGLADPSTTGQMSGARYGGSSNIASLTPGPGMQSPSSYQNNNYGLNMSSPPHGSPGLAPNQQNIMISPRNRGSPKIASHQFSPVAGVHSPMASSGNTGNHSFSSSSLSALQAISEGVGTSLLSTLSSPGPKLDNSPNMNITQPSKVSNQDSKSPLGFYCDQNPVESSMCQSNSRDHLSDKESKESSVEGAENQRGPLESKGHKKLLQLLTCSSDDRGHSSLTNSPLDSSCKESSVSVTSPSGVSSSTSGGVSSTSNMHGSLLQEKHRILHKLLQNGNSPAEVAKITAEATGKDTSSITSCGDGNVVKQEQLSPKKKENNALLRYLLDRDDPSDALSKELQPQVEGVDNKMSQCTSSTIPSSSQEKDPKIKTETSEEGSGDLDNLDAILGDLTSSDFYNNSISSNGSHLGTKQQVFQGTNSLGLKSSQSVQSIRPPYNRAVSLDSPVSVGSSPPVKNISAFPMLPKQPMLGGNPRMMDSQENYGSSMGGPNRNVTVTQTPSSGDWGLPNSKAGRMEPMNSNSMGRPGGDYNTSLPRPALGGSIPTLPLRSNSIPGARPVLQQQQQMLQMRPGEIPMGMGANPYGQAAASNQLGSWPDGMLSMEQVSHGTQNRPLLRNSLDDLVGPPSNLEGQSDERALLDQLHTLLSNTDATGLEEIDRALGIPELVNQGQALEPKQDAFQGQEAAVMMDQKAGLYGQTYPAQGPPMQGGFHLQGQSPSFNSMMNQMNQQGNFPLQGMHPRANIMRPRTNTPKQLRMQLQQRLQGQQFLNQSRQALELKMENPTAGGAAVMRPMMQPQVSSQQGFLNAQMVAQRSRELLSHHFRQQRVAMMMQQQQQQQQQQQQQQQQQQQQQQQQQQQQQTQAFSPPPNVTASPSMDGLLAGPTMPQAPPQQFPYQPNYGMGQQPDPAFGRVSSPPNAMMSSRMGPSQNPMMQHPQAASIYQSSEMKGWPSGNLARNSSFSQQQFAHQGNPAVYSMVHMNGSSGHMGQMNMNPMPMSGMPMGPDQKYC

Compound | inhibition
CC(C)(CC(=O)O)CC(=O)Nc1cc(C(F)(F)F)cc(C(F)(F)F)c1 | 6.02%
COC(=O)c1sc(NC(=O)c2cc(-c3ccccc3)nc3ccccc23)c(C#N)c1C | 5.32%
Cn1nc(C(F)(F)F)c(-c2ccc(Br)cc2)c1NC(=O)c1ccco1 | 7.4%
Cc1nnsc1-c1onc(C)c1C(=O)Nc1cc(Cl)cc(Cl)c1 | 15.8%
Cc1cc(C=C2C(=O)c3ccccc3C2=O)c(C)n1-c1ccccc1 | 67.5% (active)
O=C(CNc1cccc([N+](=O)[O-])c1)N/N=C/c1ccc([N+](=O)[O-])o1 | 32.3%
Cc1ccc(S(=O)(=O)N(C)c2ccc(OCC(=O)OCc3c(C)noc3C)cc2)cc1 | -4.68%
COc1ccc(S(=O)(=O)Nc2cc([N+](=O)[O-])ccc2OC)cc1 | -7.49%
COc1ccc(C(=O)NCC(=O)OCc2c(Cl)cccc2Cl)cc1OC | -0.66%
COc1cccc(/C=N/NC(=O)c2ccc(=O)n(C)c2)c1O | 12.1%
CN1C(=O)C2(C(C#N)=C(N)N(c3cc(Cl)cc(Cl)c3)C3=C2C(=O)CC(C)(C)C3)c2ccccc21 (stereo not given) | 46.5% (active)
c1ccc(-n2nnnc2NCCCN2CCOCC2)cc1 | -14.3%
O=C(Nc1nc(-c2ccc3c(c2)OCCO3)cs1)c1ccc(S(=O)(=O)N2CCCCC2)cc1 | -0.44%
CC(=O)N1CCCc2cc(S(=O)(=O)N3CCCC(C(=O)NCc4ccc(Cl)cc4)C3)ccc21 (stereo not given) | 4.47%
CCN(CC)c1ccc(/C=N/NC(=O)c2cnccn2)c(O)c1 | 45.2% (active)
CCOC(=O)c1c(-c2ccccc2)nnn1-c1nc(OCC)nc(N2CCCCC2)n1 | -15.5%
CCCN1C(=O)c2ccccc2NC1c1ccc(Cl)c(Cl)c1 (stereo not given) | 17.8%
CCN(CC)S(=O)(=O)c1cccc(NC(=O)Nc2cccc(C(F)(F)F)c2)c1 | 13.9%
O=C(Cn1cnc([N+](=O)[O-])n1)N/N=C/c1cc(Cl)ccc1O | 20.3%
O=C(NC1CCCC1)C(c1ccncc1)N(Cc1ccccc1)C(=O)Cc1cccs1 (stereo not given) | 2.62%

Compound | inhibition
C=CCn1c(SCC(=O)NC2CCCC2)nnc1-c1ccccn1 | -14.7%
COc1ccc(Nc2nc(-c3ccccc3)nc3ccccc23)cc1S(=O)(=O)N1CCOCC1 | 7.91%
CCC1C(=O)NCCN1C(=O)c1ccc2nc(Cc3ccc(OC)cc3)oc2c1 (stereo not given) | -2.02%
COc1ccc(N/N=C2/CCCCC2=O)cc1 | -38.4%
Cc1ccccc1NC(=O)C(=Cc1ccc(C(=O)O)cc1)C(=O)Nc1ccccc1C | 27.8%
CCCCCCC(=O)NNC(=O)CC(=O)Nc1ccccc1C(=O)O | 4.52%
COc1ccccc1OCC(=O)N/N=C/c1c(O)ccc2ccccc12 | 12.8%
C=CCSc1nsc(NC(=O)Nc2ccc(F)cc2)n1 | -4.43%
O=C(NCCCn1ccnc1)C(=O)NCc1ccc(Cl)cc1 | 20.3%
CCOC(=O)c1c(C)sc2c1N(C(=O)CCl)c1cc(Cl)ccc1S2 | -14.3%
Cn1c(=O)n(C)c2cc(NS(=O)(=O)c3ccc(C(C)(C)C)cc3)ccc21 | 16.6%
Cc1[nH]n(-c2ccccc2)c(=O)c1/C=N/Nc1nncc(-c2ccccc2)n1 | 74.3% (active)
COc1ccc(/C(C)=N/NC(=O)c2cccc(S(=O)(=O)N3CCCC3)c2)c(O)c1 | 67.9% (active)
Cc1noc(C)c1COC(=O)c1cc(F)c(F)cc1Cl | 2.84%
S=c1[nH]nc(C2CCCCC2)n1/N=C/c1ccco1 | -2.38%
CCOc1cc(N2CCOCC2)c(OCC)cc1NC(=O)c1cc(-c2ccco2)nc2ccccc12 | 17.5%
CCOc1ccc(S(=O)(=O)N2CCN(C(=O)COc3ccc(Br)cc3)CC2)cc1 | 14.4%
O=C(CN1C(=O)c2ccccc2S1(=O)=O)c1ccc(F)cc1 | -13.1%
O=C(CCc1ccccc1)N/N=C/c1cc(Br)ccc1O | 24.5%
Oc1cccc2ccc(Nc3ccccn3)nc12 | 3.4%
